# HT1080NT lethal: qHTS for induction of synthetic lethality in tumor cells producing 2HG: qHTS for the HT-1080-NT fibrosarcoma cell line; HT-1080-NT fibrosarcoma viability, CellTiter-Glo ATP luminescence, 48 h; actives 1.6% (n = 360,000); Potency, µM (series often up to 46.1 µM), for the others: at the highest dose activity, negative = less viability, most hits filed as cytotoxic;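 also: NT is the 2HG producing partner of a matched IDH1 knockdown line; potency is read from the fitted curve at half-maximal effect; 0% = DMSO-treated cells and -100% = media-only wells without cells; nearly all actives have a fitted effect of over 55% in size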
#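 750 cells/well, RPMI + 5% FBS; 2 h settle, compound pin-transfer, 48 h at 37 degrees C. CellTiter-Glo 10 min RT, luminescence. Normalized to DMSO and media-only wells.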
# HT1080 IDH1KD tx: qHTS for induction of synthetic lethality in tumor cells producing 2HG: qHTS for the HT-1080-IDH1KD cell line | HT-1080 IDH1 knockdown viability, ATP luminescence, 48 h | Potency, µM (doses to about 46.1 µM), without a hit: at the top dose activity, negative = toxicity, usual class: cytotoxic | AID 686971, 2013 | actives 2% (n = 360,000);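 also: potency is read from the fitted curve at half-maximal effect; 0% = DMSO wells and -100% = cell-free medium wells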
#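 Knockdown cells (IDH1KD HT-1080) received compounds 2 h after plating at 750 cells/well and were kept 48 h at 37 °C in 5% FBS RPMI. A CellTiter-Glo luminescence read gave % activity for curve fitting.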
# DT40 TDP1 no CPT: qHTS for Inhibitors of human tyrosyl-DNA phosphodiesterase 1 (TDP1): qHTS in cells in absence of CPT. Potency, µM (titrated, usually from 46.2 µM), for the others: at the top dose activity change, negative = growth inhibition, most hits filed as inhibitors. DT40 Tdp1-/- hTDP1 cells, no CPT, ATP luminescence, 48 h. actives 15% (n = 420,000); also: potency is read from the fitted curve at half-maximal effect; nearly all actives have a fitted effect of over 55% in size
#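 Growth of hTDP1-complemented DT40 Tdp1-knockout cells is measured by ATP luminescence after at least 48 hr compound exposure at 37 °C, with DMSO substituting for the 20 nM CPT used in the parallel screen.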
# ALOX12 inh: Primary qHTS assay for inhibitors of human arachidonate 12S-lipoxygenase (ALOX12): Round 2 | Polyunsaturated fatty acid lipoxygenase ALOX12 (Homo sapiens), P18054 | AID 1671190, 2021 | purified 12hLO, xylenol orange hydroperoxide absorbance | Potency, µM (series often up to 108 µM), without a hit: top-dose activity change, negative = inhibition, usual class: inhibitors | actives 1.1% (n = 580,000); also: potency is read from the fitted curve at half-maximal effect
# Target sequence (P18054 whole entry, looked up): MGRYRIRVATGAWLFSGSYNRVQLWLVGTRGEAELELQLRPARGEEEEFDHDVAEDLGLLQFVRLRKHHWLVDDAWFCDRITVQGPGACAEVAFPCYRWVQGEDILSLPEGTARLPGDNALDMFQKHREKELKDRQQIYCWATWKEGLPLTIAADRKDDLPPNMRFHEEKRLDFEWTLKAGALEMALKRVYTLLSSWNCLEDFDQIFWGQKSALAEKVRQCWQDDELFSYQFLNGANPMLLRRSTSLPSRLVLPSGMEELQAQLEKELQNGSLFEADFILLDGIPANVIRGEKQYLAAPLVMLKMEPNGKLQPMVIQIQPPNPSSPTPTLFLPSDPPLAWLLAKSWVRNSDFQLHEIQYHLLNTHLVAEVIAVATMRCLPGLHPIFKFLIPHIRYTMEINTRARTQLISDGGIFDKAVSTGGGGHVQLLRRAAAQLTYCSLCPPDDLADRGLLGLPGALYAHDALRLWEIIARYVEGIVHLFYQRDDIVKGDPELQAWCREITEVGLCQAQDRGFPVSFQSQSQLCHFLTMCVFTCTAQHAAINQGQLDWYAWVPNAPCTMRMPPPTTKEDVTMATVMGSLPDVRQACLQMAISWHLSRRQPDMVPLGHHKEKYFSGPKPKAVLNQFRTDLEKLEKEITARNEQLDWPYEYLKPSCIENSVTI
#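 Purified human 12hLO at 150 nM in 25 mM Hepes, 0.01% Triton X-100, pH 7.0, preincubated 15 min at room temperature with compound. Reaction started with 40 uM arachidonic acid, 30 min at room temperature. Hydroperoxide measured by Fe-xylenol orange, 573/405 nm absorbance ratio.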
# DT40 TDP1 CPT: qHTS for Inhibitors of human tyrosyl-DNA phosphodiesterase 1 (TDP1): qHTS in cells in presence of CPT | actives 12% (n = 420,000) | Potency, µM (titrated, usually from 46.2 µM), for inactives: top-dose activity change, negative = growth inhibition, hits mostly inhibitors | chicken DT40 Tdp1-/-;hTDP1 cells + 20 nM CPT, ATP luminescence, 48 h; also: potency is read from the fitted curve at half-maximal effect; nearly all actives have a fitted effect of over 55% in size
#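 Chicken DT40 Tdp1-/- cells stably complemented with human TDP1 were seeded at 400 cells/well in medium containing 20 nM camptothecin, exposed to pin-transferred compounds, and grown at 37 °C for at least 48 hr. Viability was read as ATP luminescence.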
# IL-1B inflam inh: qHTS for Inhibitors of Inflammasome Signaling: IL-1-beta AlphaLISA Primary Screen; actives 4.7% (n = 360,000); activity change, % at 57.5 µM; THP-1 LPS/ATP IL-1B secretion, AlphaLISA, 16 h; hits give low values; in the data active = activity change below about -50%; inconclusive = mostly about -30% to -49%
#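 THP-1 cells pretreated 1 hr with compounds (up to 57.5 uM final), then stimulated with LPS (250 ng/mL final) plus ATP (1.25 mM final); secreted IL-1B measured by AlphaLISA after 16 hr, decreased signal indicating inhibition.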
# * hit, by the source's call; ? = inconclusive; / = no result given; ! = not active in a repeat; [ ] = remark or other dose. This excerpt belongs to a sample that is enriched for hits. Unless noted, calls follow the shape of the dose curve; as a rule, active = well fitted curve in the direction sought with a large enough effect; inconclusive = small, poorly fitted or top-dose-only effect, or another doubt; inactive = no such curve, though single readings can be large; an effect the other way counts as inactive or inconclusive. Unless noted, % is scaled to controls: 0 for no effect and ±100 for the full control effect.
SMILES,HT1080NT lethal,HT1080 IDH1KD tx,DT40 TDP1 no CPT,ALOX12 inh,DT40 TDP1 CPT,IL-1B inflam inh
NC(=O)c1ccc(COC(=O)c2cc3ccccc3[nH]2)cc1,/,/,/,-38%,/,/
COCc1ccc(CN2CCCC(CCC(=O)NCc3cccc(OC)c3)C2)o1 (centres undefined),0%,0%,-7%,7%,3%,1
COc1cc(C2C(C(=O)OC(C)C)=C(C)N=C3SCCC(=O)N32)ccc1OCc1ccccc1 (centres undefined),/,/,29µM*,-4%,13µM*,/
O=C1NCCCCCCN(C(=O)c2ccco2)[C@H]2C[C@H](C(=O)N3CCc4ccccc4C3)C[C@@H]12,/,/,/,25%,/,/
COc1ccccc1-c1cncnc1NCCN1CCOCC1,/,/,5.2µM*,?,7.3µM*,/
CCC(=O)Nc1ccc2c(c1)Cc1cc([N+](=O)[O-])ccc1-2,0%,-11%,6.5µM*,-2%,?,-5
CC(C)(C)C(=O)NC[C@H]1O[C@H](Cc2cc(-c3ccc(F)cc3)on2)CC[C@@H]1O,/,/,/,22%[176 µM],/,/
COc1ccc(OC)c(/C=C/C(=O)OCC(=O)Nc2cccc(C(C)=O)c2)c1,17%,20%,?,-20%,16µM*,8
COc1ccc(C)cc1NC(=O)CN1CCN(S(=O)(=O)c2ccc(F)cc2)CC1,2%,6%,?,6%,?,-9
CCc1ccc(NC(=O)c2cc(S(=O)(=O)N3CCCC3)ccc2F)cc1,-11%,-29%,12µM*,3%,15µM*,-21
O=C(NCCCN1CCCCC1)c1sc2ncccc2c1-n1cccc1,/,/,-13%,-11%,-19%,/
COCCc1noc([C@@H]2CC(F)(F)CN2C(=O)c2cc(C)no2)n1,/,/,/,36%,/,/
O=C(NNC(=O)C(c1ccccc1)c1ccccc1)c1ccccn1,?,?,2.3µM*,11%,2.9µM*,-68*
COc1ccc(C(=O)NC2CCCCC2)cc1,/,/,/,8%,/,/
Cc1ccc(-c2nc(CS(=O)(=O)CC(=O)NCCCSC3CCCCC3)c(C)o2)cc1,/,/,/,3%,/,/
CN1CCCN(c2ncnc3scc(-c4ccc(F)cc4)c23)CC1,3%,-1%,?,-2%,-21%,-7
Cn1c(=O)n([C@H]2CCCN(C(=O)c3ccn[nH]3)C2)c2ncccc21,/,/,/,37%,/,/
O=C(CCN1CCOCC1)c1ccc(Br)cc1,?,26µM*,2.6µM*,?,3.3µM*,-91*
Cc1cc(=O)n(CC(=O)Nc2cccc(F)c2)c(-c2ccccc2)n1,/,/,/,6%,/,/
CCOC(=O)[C@]12CCCC=C1N(CCc1ccc(OC)c(OC)c1)C(=O)[C@H](CC(=O)N1CCCCC1)C2,-11%,-4%,12µM*,13%,15µM*,-25
CC(C)(C)Cc1c(-c2ccccc2)nc2ccc(Br)cn12,-6%,3%,23µM*,?,?,42
CC(C)c1ccc(-n2nnnc2C2(Nc3ccccc3)CCCC2)cc1,/,/,/,52%,/,/
CCOC(=O)c1cc(C(=O)c2cccs2)n2ccc(C(C)=O)cc12,1%,1%,23µM*,0%,?,-5
CCOC(=O)c1ccc(S(=O)(=O)NNC(=O)c2cccc(N(C)C)c2)cc1,6%,1%,28%,?,1%,-141*
CC(O)CNCCCOc1ccccc1OCc1ccccc1 (centres undefined),-7%,-16%,?,-17%,-3%,-52*
SMILES,HT1080NT lethal,HT1080 IDH1KD tx,DT40 TDP1 no CPT,ALOX12 inh,DT40 TDP1 CPT,IL-1B inflam inh
CCCCc1ccc(NC(=S)NCCc2ccc(Cl)cc2)cc1,/,/,/,32µM*,/,/
O=C(CCCc1c[nH]c2ccccc12)N1CCN(C(=O)c2ccco2)CC1,/,/,/,8%,/,/
COc1ccc(N2C3=[N+](CCCC3)CC2(C)O)cc1 (centres undefined),0%[9.24 µM],-39%,3.7µM*,25%,4.1µM*,6
O=C(c1ccccc1)[C@@H]1O[C@H]1c1ccc(-c2ccccc2)cc1,/,/,4.2µM*,13%,4.2µM*,/
Cc1cccc(NC(=O)CSc2nnc(-c3ccco3)c(-c3ccco3)n2)c1C,9%,-4%,?,/,-7%,-87*
Cc1nc(-c2ccc(C#N)cc2)cs1,7%,7%,-17%,32µM*!,-24%,13
O=C(CSc1nc2c(oc3ccccc32)c(=O)n1-c1ccccc1)Nc1ccc(F)c(Cl)c1,/,/,13µM*,-27%,?,/
CC(=O)Oc1ccc(/C=C2/Oc3ccccc3C2=O)cc1,-21%,-18%,-22%,115%,-1%,?
CC(C)(C)NC(=O)CCN(/N=C/c1ccccc1F)C1=NS(=O)(=O)c2ccccc21,1%,15%,21µM*,1%,?,24
Cc1ccc(NC(=S)NNC(=O)CSc2nc3ccccc3c(=O)n2-c2ccc(C)cc2)cc1,-7%,-7%,16µM*,?,-29%,11
O=C(CCC(=O)c1ccc2c(c1)CCC2)NC1CCCCC1,/,/,/,-6%,/,/
CCn1cc(C(=O)N2CCc3ccccc32)c(=O)c2cc(S(=O)(=O)N3CC(C)CC(C)C3)ccc21 (centres undefined),-3%,15%,?,-10%,15µM*,-9
CC1CCCN(CC(=O)N(C)CC(=O)Nc2ccc(Cl)c(C(F)(F)F)c2)C1 (centres undefined),/,/,/,26%,/,/
CSc1ccc(/C=[N+](\[O-])C2N(C)C(=S)SC2(C)C)cc1 (centres undefined),/,/,/,21%,/,/
CCc1ccccc1NC(=O)Nc1ccc2snnc2c1,/,/,21µM*,-25%,18µM*,/
CCN(CC)CCn1c(=N)n(CCO)c2ccccc21,12%,6%,-13%,-7%,-17%,-1
CC(=O)Nc1nc2ccccc2n1Cc1ccccc1,?,?,?,7%,?,0
Cc1ccc(NC(=O)Cn2sc3nc(C)cc(C)c3c2=O)c(Cl)c1,-9%,?,2.9µM*,2µM*,2.9µM*,14
O=C(NCC(c1ccco1)N1CCCCC1)c1cccs1 (centres undefined),2%,1%,-25%,?,-1%,17
